SMILES strings stand for the structures. Screen size: about 300,000 compounds; about 2,400 (0.8%) were called active.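 The calls were made as follows: active = Every replicate reaches about 75%, or at least half do and their mean reaches it too (limit read from the data); inconclusive = At least half of replicates reach the limit but their mean does not; inactive = Under half of replicates reach the limit.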 Many of the other results were omitted from the sample, so actives are more common in it than they were.

The experiment can be described thus: INS-1E beta cell survival under cytokines – luminescence, primary screen (AID 435005).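 Also: 0% = cytokine-treated negative control wells and 100% = positive control rescue.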 To be noted: INS-1E cytokine-induced death, ATP luminescence, 48 h; stronger effect = higher value; percent of positive-control rescue, neutral wells zero; concentration not given here.
On to `CSc1ccc(NC(=O)/C=C/C(=O)O)cc1`, for which the protection from apoptosis was -4.41% (inactive).

Consider `Clc1ccc(C[n+]2cc(-c3ccccc3)n3c2CCC3)cc1`, for which the protection from apoptosis is -17.9% (inactive).

On to `Cc1[nH]n(-c2ccccc2)c(=O)c1/C=N/NC(=O)c1ccoc1C`, for which the protection from apoptosis was 107% (active).

On to `O=C(CCCO)N/N=C/c1cc(Br)ccc1O`, for which the protection from apoptosis was 2.57% (inactive).

Turning to `Cc1cc(C(=O)NC2CCCc3c2cnn3-c2cccc(C)c2C)c(C)o1` (configuration not stated), the protection from apoptosis was 41.6% (inactive).

As to `COc1ccc(NC(=O)/C(Cl)=C(/Cl)S(=O)Cc2ccc(C)cc2)cn1` (configuration not stated), the protection from apoptosis is 106% (active).

In the case of `O=C1NC[C@@H](c2ccccc2)OC(=O)[C@H](Cc2ccc(F)cc2)CC/C=C/C[C@H]1CC(=O)N(CCO)Cc1ccccc1`, the protection from apoptosis was 5.81% (inactive).

`O=C(N/N=C/c1ccc(OC(=O)c2ccccc2Cl)cc1)c1ccc(O)cc1`: the protection from apoptosis is -1.66% (inactive).

`COc1cccc(NC(=O)COC(=O)c2ccc3ccccc3n2)c1`: the protection from apoptosis is -5.49% (inactive).

Turning to `CC(C)(C)Nc1nc(-c2ccccn2)nc2ccccc12`, the protection from apoptosis is 118% (active).

`COc1ccc(Cl)cc1NC(=O)COC(=O)c1ccc(Br)o1`: the protection from apoptosis was -10.1% (inactive).

For `CC(C)NC(=O)Nc1cccc2c1O[C@H](CN(C)S(=O)(=O)c1cccs1)[C@@H](C)CN([C@H](C)CO)C2=O`, the protection from apoptosis is -19% (inactive).

Turning to `Cc1nc(Cl)cc(N/N=C/c2ccccc2)n1`, the protection from apoptosis is 0.482% (inactive).

`COc1ccc(C(=O)COC(=O)c2ccc([N+](=O)[O-])s2)cc1OC`: the protection from apoptosis was 4.99% (inactive).

`CCOc1ccc(CN2CCCN(C)CC2)cc1`: the protection from apoptosis was -3.58% (inactive).

`CCN(CC)CCOc1ccc2c(c1)C(=NNC(=O)c1ccccn1)c1cc(OCCN(CC)CC)ccc1-2`: the protection from apoptosis is 107% (active).

As for `COc1ccc(S(=O)(=O)Nc2cccc3c2O[C@H](CN(C)S(=O)(=O)c2ccc(OC)cc2)[C@@H](C)CN([C@H](C)CO)C3=O)cc1`, the protection from apoptosis was -7.76% (inactive).

Consider `COc1cc(OC)cc(C(=O)N[C@H](C(=O)NNC(=O)c2ccc(Br)cc2)C(C)C)c1`, for which the protection from apoptosis is -4.34% (inactive).

As to `Cc1ccc(CC(=O)Nc2ccc(S(=O)(=O)N3CCOCC3)cc2)cc1C`, the protection from apoptosis is 0.192% (inactive).

With `O=C(CSc1ccccc1)Nc1cccc(S(=O)(=O)N2CCCCC2)c1`, the protection from apoptosis was -5.41% (inactive).

Take `COc1cccc(NC(=O)CSc2nnc(C3CCCCC3)n2N)c1`: the protection from apoptosis was -3.75% (inactive).

Turning to `CCN(C[C@H]1N[C@@](CC)(C(=O)OC)[C@H]2C(=O)N(Cc3ccccc3)C(=O)[C@@H]12)S(=O)(=O)c1ccc(C(F)(F)F)cc1`, the protection from apoptosis was 13.9% (inactive).

In the case of `O=C(N/N=C/c1ccccc1O)C1CCCC1`, the protection from apoptosis was 8.23% (inactive).

In the case of `O=C1COc2ccc(C(=O)COC(=O)c3ccccc3Cl)cc2N1`, the protection from apoptosis is -5.54% (inactive).

As to `CCNC(=S)N1CCN(S(=O)(=O)c2ccc(Cl)s2)CC1`, the protection from apoptosis was -2.64% (inactive).

As to `CCn1nc(C(=O)Nc2ccc(N3CCOCC3)cc2)c2ccccc2c1=O`, the protection from apoptosis is -0.317% (inactive).

As to `CCOC(=O)C1=C(CN2CCc3ccccc32)NC(=O)NC1c1ccc(Cl)cc1` (configuration not stated), the protection from apoptosis was -0.812% (inactive).

On to `Cc1ccc(S(=O)(=O)N(C)C)cc1NC(=O)CN1c2cccc3cccc(c23)S1(=O)=O`, for which the protection from apoptosis was -0.228% (inactive).

Take `CC(OC(=O)c1ccc([N+](=O)[O-])cc1)C(=O)NCC1CCCCC1` (configuration not stated): the protection from apoptosis is -1.81% (inactive).

As for `Cc1cc(=O)[nH]c(SCC(=O)N2c3ccccc3CC2C)n1` (configuration not stated), the protection from apoptosis was -8.13% (inactive).

With `CCOc1ccc(-n2c(O)c(/C=N/Nc3nc(C)cc(C)n3)c3ccccc3c2=O)cc1`, the protection from apoptosis is 83.2% (active).

On to `O=C(CNC(=O)c1n[nH]c2ccccc12)Nc1cc(Cl)ccc1Cl`, for which the protection from apoptosis is -6.41% (inactive).

Consider `COc1ccccc1OCCNC(=O)C(CCSC)NC(=O)COc1ccccc1` (configuration not stated), for which the protection from apoptosis is -1.66% (inactive).

For `CN(Cc1ccc(F)cc1)C(=O)CN1C(=O)c2ccccc2S1(=O)=O`, the protection from apoptosis is -4.27% (inactive).

Consider `O=C(N/N=C/c1ccc([N+](=O)[O-])o1)c1cn(-c2ccccc2)nc1-c1ccc(F)cc1`, for which the protection from apoptosis is -1.79% (inactive).

Turning to `COC(=O)[C@]1(CC(C)C)N[C@H](c2ccc(SC3CCCCC3)cc2)[C@@H]2C(=O)N(C)C(=O)[C@@H]21`, the protection from apoptosis was 2.66% (inactive).

`Cc1cccc2nc(CSc3nc4[nH]ncc4c(=O)n3-c3cccc(Cl)c3)cc(=O)n12`: the protection from apoptosis was 92.7% (active).

With `Cc1ccc(CNC(=O)COC(=O)C2CCC2)cc1`, the protection from apoptosis was -16.3% (inactive).

For `Cc1ccc(S(=O)(=O)N2[C@@H](c3ccc(Br)cc3)C(C(=O)O)=C[C@H]2CC2CCCC2)cc1`, the protection from apoptosis was -9.97% (inactive).

In the case of `Oc1ccc(/C=N/NC2=NCCCCC2)c(O)c1`, the protection from apoptosis is -2.33% (inactive).

On to `COc1cccc(/C=N/Nc2ncc(C(F)(F)F)cc2Cl)c1O`, for which the protection from apoptosis is 131% (active).

For `COCCN(Cc1ccccc1)C(=O)Cc1ccc(S(=O)(=O)N2CCOCC2)s1`, the protection from apoptosis was -6.29% (inactive).

`Cc1ccc(NC(=O)C2CCC(C(C)(C)C)CC2)cc1S(=O)(=O)N1CCOCC1` (configuration not stated): the protection from apoptosis is 6.89% (inactive).

With `CC(C)c1ccc(Cc2nnc(NCCCO)[nH]c2=O)cc1`, the protection from apoptosis is -1.74% (inactive).

Take `O=C(c1ccccc1)N1CCN(c2ccc([N+](=O)[O-])c(NCc3ccco3)c2)CC1`: the protection from apoptosis is 13.2% (inactive).

Turning to `O=C(COC(=O)c1ccc(F)cc1)NCC1COc2ccccc2O1` (configuration not stated), the protection from apoptosis was -5.32% (inactive).

In the case of `CCOc1cc(N2CCOCC2)c(OCC)cc1NC(=O)c1cc(C)nc2ccccc12`, the protection from apoptosis was 7.08% (inactive).

For the molecule `C=C(C)C(=O)O[C@H]1C/C(C)=C\C(=O)/C=C(\C)[C@H](O)[C@@H]2OC(=O)C(=C)[C@@H]21`, the protection from apoptosis is 96.8% (active).

For the molecule `Cc1ccc(-c2csc(NC(=O)C3=COCCO3)n2)cc1C`, the protection from apoptosis was 98.3% (active).

For the molecule `CC1O[C@H](OC2C(COC3OC(CO)C(O)[C@H](O)C3O)OC(OC3CC[C@]4(C)C(CC[C@@]5(C)[C@@H]4C=C[C@]46OC[C@@]7(CCC(C)(C)C[C@H]74)C(O)C[C@@]56C)C3(C)C)C(O)C2O)C(O)C(O)C1O` (some centres not stated), the protection from apoptosis is -6.92% (inactive).

With `C#CCOCCOCCOCCNc1nc(N2CCN(C(=O)[C@H](CCC(=O)O)n3cc(CN)nn3)CC2)nc(N2CCN(C(=O)[C@H](CCC(=O)O)n3cc(CN)nn3)CC2)n1`, the protection from apoptosis is -5.06% (inactive).

For `O=C(N/N=C/c1ccoc1)c1ccc(Cl)cc1Cl`, the protection from apoptosis is -6.52% (inactive).

Turning to `Cc1nc(C)c(-c2csc(NCCc3ccccc3)n2)s1`, the protection from apoptosis was 78.4% (active).

With `Oc1ccc(/C=N/Nc2nc(-c3ccccc3F)nc3ccccc23)c(O)c1`, the protection from apoptosis is 91.3% (active).

On to `CCCCCCCCCCOC(=O)Cn1c(COc2ccc(C)cc2)[n+](C)c2ccccc21`, for which the protection from apoptosis was 112% (active).

As for `CCN(CC)c1ccc(/C=N/NC(=O)CNC(=O)c2cccnc2)cc1`, the protection from apoptosis is 4.98% (inactive).

For `Cc1ccc(SCc2c(C(=O)N/N=C/c3cccnc3)nnn2-c2nonc2N)cc1`, the protection from apoptosis is -3.56% (inactive).

`Cc1ccc(OCC(=O)Nc2ccccc2C(=O)NC2CC2)cc1`: the protection from apoptosis was -2.93% (inactive).

As for `Cc1nn(-c2ccccc2)c(C)c1NC(=O)COc1ccc(Cl)cc1Cl`, the protection from apoptosis is 0.164% (inactive).

As for `COc1ccccc1-c1nnc2n1N=C(c1ccc(OC(F)F)c(OCC3CC3)c1)CS2`, the protection from apoptosis is 14.1% (inactive).

For `CCCCCCc1cc2cc(-c3nnc(-c4ccccc4)o3)c(=O)oc2cc1O`, the protection from apoptosis was 119% (active).

On to `COc1cccc(OCCCN2CCCCCC2)c1`, for which the protection from apoptosis is -3.45% (inactive).

For `O=C(CNC(=O)c1ccccc1F)OCC(=O)c1c[nH]c2ccccc12`, the protection from apoptosis is -14.7% (inactive).

Consider `Cc1cc(C)cc(OCC(=O)Nc2ccc(N3CCOCC3)cc2N2CCOCC2)c1`, for which the protection from apoptosis is 1.95% (inactive).

As for `CN(C)S(=O)(=O)c1cccc(NC(=O)COc2ccc3ccccc3c2)c1`, the protection from apoptosis was -1.11% (inactive).

As for `COc1ccc(OCC(=O)NNC(=O)C2CCC2)cc1`, the protection from apoptosis was -4.44% (inactive).

With `CC(C)c1ccc(NC(=O)COC(=O)c2ccc(CN3CCCC3=O)cc2)cc1`, the protection from apoptosis was 3.42% (inactive).

For `COc1cc(C(=O)NC2CCN(C)CC2)ccc1Nc1ncc2c(n1)N(C1CCC(O)CC1)CCC(=O)N2C` (configuration not stated), the protection from apoptosis is -0.596% (inactive).

As for `COc1cc(OC)c(OC)cc1/C=N/Nc1ncnc2c1[nH]c1ccc(C)cc12`, the protection from apoptosis was 6% (inactive).

Consider `Oc1ccc2ccccc2c1N=Nc1nccs1`, for which the protection from apoptosis was 83.9% (active).

Regarding `CN(C(=O)c1cccc(NC(=O)Cc2ccc([N+](=O)[O-])cc2)c1)C1CCC1`, the protection from apoptosis is -5.07% (inactive).

`CCOC(=O)c1cc(NC(=O)c2cccnc2)ccn1`: the protection from apoptosis was -6.76% (inactive).

For `COc1cc(OC)cc(C(=O)NNC(=O)Cc2cccs2)c1`, the protection from apoptosis was -2.67% (inactive).

On to `COc1ccccc1N(CC(=O)Nc1ccc(C)cc1Cl)S(=O)(=O)c1cccs1`, for which the protection from apoptosis is -11% (inactive).

Regarding `C/C(=N\NC(=O)Cc1ccc(Cl)cc1)c1ccccn1`, the protection from apoptosis is 87.6% (active).

As to `COc1c(O)ccc2c1CN1CCc3cc4c(cc3C1C2)OCO4` (configuration not stated), the protection from apoptosis is -2.11% (inactive).

Consider `COc1ccc2cc1Oc1ccc(cc1)C[C@H]1c3cc(c(OC)cc3CCN1C)Oc1c(O)c(OC)cc3c1[C@H](C2)N(C)CC3`, for which the protection from apoptosis was 98.5% (active).

Turning to `O=C(NC1CCCC1)C(=O)c1c[nH]c2ccccc12`, the protection from apoptosis was -2.17% (inactive).

Consider `N#Cc1cccc(NC(=O)C2CCCN(C(=O)c3ccc(Cl)cc3)C2)c1` (configuration not stated), for which the protection from apoptosis was 0.765% (inactive).

In the case of `O=C(Nc1c2c(nc3ccccc13)CCCC2)c1ccccc1Br`, the protection from apoptosis is -2.43% (inactive).

Consider `Cc1ccc(Nc2c3c(nc4ccccc24)CCC3)cc1`, for which the protection from apoptosis was 82.4% (active).

For `O=C(CN1C(=O)NC2(CCCCCC2)C1=O)Nc1ccc([N+](=O)[O-])cc1`, the protection from apoptosis was 0.997% (inactive).

For the origin of these results see PubChem BioAssay AID435005 (Broad Institute, 2010).
